# Among all 5,500 compounds or so, about 2,000 (36%) were called active. Another 18% or so got no clear call; they are omitted. The list shows a part of the results. Unmarked numbers belong to inactive results. Rule as the data show it: active = normalized growth mostly below about 0.91 (no sharp cut-off); inconclusive = no clear call, values can overlap the other calls; inactive = mostly above about 0.92.
# Test: chemical genetic growth profiling, strain panel (AID 1159580);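 also: tested at 20 µM; growth read once vehicle control cultures reached saturation at 30 °C; 1 = growth at the plate median or of vehicle wells; lower values mean less growth of the strain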
# Settings: growth OD
structure (smiles),measurement,setting,value
Cc1cc(=O)c2c(O)c(C)c(O)cc2o1,normalized growth,"S. cerevisiae deletion strains, locus YJL187C, strain SWE1, stronger effect = lower value",1
same,normalized growth,"S. cerevisiae deletion strains, locus YJR043C, strain POL32, stronger effect = lower value",0.992
same,normalized growth,"S. cerevisiae deletion strains, locus YKL009W, strain mrt4, stronger effect = lower value",0.961
same,normalized growth,"S. cerevisiae deletion strains, locus YKL068W, stronger effect = lower value",1
same,normalized growth,"S. cerevisiae deletion strains, locus YKL085W, strain MDH1 (second series), stronger effect = lower value",0.996
same,normalized growth,"S. cerevisiae deletion strains, locus YKL085W, strain MDH1, stronger effect = lower value",0.996
same,normalized growth,"S. cerevisiae deletion strains, locus YKL160W, strain elf1, stronger effect = lower value",1.02
same,normalized growth,"S. cerevisiae deletion strains, locus YKR001C, strain vps1, stronger effect = lower value",0.888 (active)
same,normalized growth,"S. cerevisiae deletion strains, locus YKR026C, strain gcn3, stronger effect = lower value",1.02
same,normalized growth,"S. cerevisiae deletion strains, locus YKR091W, strain srl3, stronger effect = lower value",1.02
same,normalized growth,"S. cerevisiae deletion strains, locus YLL001W, strain dnm1, stronger effect = lower value",1.02
same,normalized growth,"S. cerevisiae deletion strains, locus YLL026W, stronger effect = lower value",1.01
same,normalized growth,"S. cerevisiae deletion strains, locus YLL041C, strain sdh2, stronger effect = lower value",1.02
same,normalized growth,"S. cerevisiae deletion strains, locus YLR027C, strain aat2, stronger effect = lower value",1
same,normalized growth,"S. cerevisiae deletion strains, locus YLR039C, strain RIC1, stronger effect = lower value",1.1
same,normalized growth,"S. cerevisiae deletion strains, locus YLR058C, strain SHM2, stronger effect = lower value",0.978
same,normalized growth,"S. cerevisiae deletion strains, locus YLR102C, strain apc9, stronger effect = lower value",0.976
same,normalized growth,"S. cerevisiae deletion strains, locus YLR221C, strain rsa3, stronger effect = lower value",1.01
same,normalized growth,"S. cerevisiae deletion strains, locus YLR258W, strain gsy2, stronger effect = lower value",1.01
same,normalized growth,"S. cerevisiae deletion strains, locus YLR262C, strain YPT6 (second series), stronger effect = lower value",1.01
same,normalized growth,"S. cerevisiae deletion strains, locus YLR262C, strain YPT6, stronger effect = lower value",1.12
same,normalized growth,"S. cerevisiae deletion strains, locus YLR268W, strain sec22, stronger effect = lower value",0.957
same,normalized growth,"S. cerevisiae deletion strains, locus YLR320W, strain mms22, stronger effect = lower value",1.04
same,normalized growth,"S. cerevisiae deletion strains, locus YLR330W, strain CHS5, stronger effect = lower value",0.998
same,normalized growth,"S. cerevisiae deletion strains, locus YLR342W, strain FKS1, stronger effect = lower value",1.01
same,normalized growth,"S. cerevisiae deletion strains, locus YLR357W, strain rsc2, stronger effect = lower value",1.02
same,normalized growth,"S. cerevisiae deletion strains, locus YLR370C, strain arc18, stronger effect = lower value",1.04
same,normalized growth,"S. cerevisiae deletion strains, locus YLR371W, strain rom2, stronger effect = lower value",0.954
same,normalized growth,"S. cerevisiae deletion strains, locus YLR384C, strain iki3, stronger effect = lower value",1.01
same,normalized growth,"S. cerevisiae deletion strains, locus YLR418C, strain cdc73, stronger effect = lower value",0.854
same,normalized growth,"S. cerevisiae deletion strains, locus YML016C, strain PPZ1, stronger effect = lower value",1.01
same,normalized growth,"S. cerevisiae deletion strains, locus YML032C, strain rad52, stronger effect = lower value",0.929
same,normalized growth,"S. cerevisiae deletion strains, locus YML120C, strain ndi1, stronger effect = lower value",1.02
same,normalized growth,"S. cerevisiae deletion strains, locus YML124C, strain tub3, stronger effect = lower value",0.99
same,normalized growth,"S. cerevisiae deletion strains, locus YMR058W, strain fet3, stronger effect = lower value",1.03
same,normalized growth,"S. cerevisiae deletion strains, locus YMR078C, strain ctf18, stronger effect = lower value",0.983
same,normalized growth,"S. cerevisiae deletion strains, locus YMR125W, strain sto1, stronger effect = lower value",0.989
same,normalized growth,"S. cerevisiae deletion strains, locus YMR129W, stronger effect = lower value",1.02
same,normalized growth,"S. cerevisiae deletion strains, locus YMR205C, strain PFK2, stronger effect = lower value",1.01
same,normalized growth,"S. cerevisiae deletion strains, locus YMR223W, strain ubp8, stronger effect = lower value",0.963
same,normalized growth,"S. cerevisiae deletion strains, locus YMR231W, strain pep5, stronger effect = lower value",1.02
same,normalized growth,"S. cerevisiae deletion strains, locus YMR307W, strain GAS1, stronger effect = lower value",0.989
same,normalized growth,"S. cerevisiae deletion strains, locus YNL067W, strain RPL9B, stronger effect = lower value",0.971
same,normalized growth,"S. cerevisiae deletion strains, locus YNL071W, strain lat1, stronger effect = lower value",1.02
same,normalized growth,"S. cerevisiae deletion strains, locus YNL128W, strain TEP1, stronger effect = lower value",0.993
same,normalized growth,"S. cerevisiae deletion strains, locus YNL209W, strain ssb2, stronger effect = lower value",1.02
same,normalized growth,"S. cerevisiae deletion strains, locus YNL233W, strain BNI4, stronger effect = lower value",0.956
same,normalized growth,"S. cerevisiae deletion strains, locus YNL248C, strain rpa49, stronger effect = lower value",1.01
same,normalized growth,"S. cerevisiae deletion strains, locus YNL250W, strain rad50, stronger effect = lower value",0.967
same,normalized growth,"S. cerevisiae deletion strains, locus YNL271C, strain bni1, stronger effect = lower value",0.993
same,normalized growth,"S. cerevisiae deletion strains, locus YNL298W, strain CLA4, stronger effect = lower value",0.969
same,normalized growth,"S. cerevisiae deletion strains, locus YNL307C, strain MCK1, stronger effect = lower value",0.971
same,normalized growth,"S. cerevisiae deletion strains, locus YNL322C, strain KRE1 (second series), stronger effect = lower value",1.02
same,normalized growth,"S. cerevisiae deletion strains, locus YNL322C, strain KRE1, stronger effect = lower value",0.994
same,normalized growth,"S. cerevisiae deletion strains, locus YNR049C, strain mso1, stronger effect = lower value",1.01
same,normalized growth,"S. cerevisiae deletion strains, locus YNR052C, strain pop2, stronger effect = lower value",0.987
same,normalized growth,"S. cerevisiae deletion strains, locus YOL006C, strain TOP1, stronger effect = lower value",0.946
same,normalized growth,"S. cerevisiae deletion strains, locus YOL012C, strain htz1",1.07
same,normalized growth,"S. cerevisiae deletion strains, locus YOL147C, strain pex11, stronger effect = lower value",0.966
same,normalized growth,"S. cerevisiae deletion strains, locus YOR001W, strain rrp6, stronger effect = lower value",1.03
same,normalized growth,"S. cerevisiae deletion strains, locus YOR061W, strain CKA2, stronger effect = lower value",1.02
same,normalized growth,"S. cerevisiae deletion strains, locus YOR069W, strain VPS5, stronger effect = lower value",1
same,normalized growth,"S. cerevisiae deletion strains, locus YOR070C, strain gyp1, stronger effect = lower value",1.02
same,normalized growth,"S. cerevisiae deletion strains, locus YOR080W, strain dia2, stronger effect = lower value",1.02
same,normalized growth,"S. cerevisiae deletion strains, locus YOR083W, strain WHI5, stronger effect = lower value",1.01
same,normalized growth,"S. cerevisiae deletion strains, locus YOR106W, strain vam3, stronger effect = lower value",1.02
same,normalized growth,"S. cerevisiae deletion strains, locus YOR136W, strain idh2, stronger effect = lower value",0.949
same,normalized growth,"S. cerevisiae deletion strains, locus YOR144C, strain elg1, stronger effect = lower value",0.988
same,normalized growth,"S. cerevisiae deletion strains, locus YOR184W, strain ser1, stronger effect = lower value",0.986
same,normalized growth,"S. cerevisiae deletion strains, locus YOR265W, strain rbl2, stronger effect = lower value",1.01
same,normalized growth,"S. cerevisiae deletion strains, locus YOR270C, strain vph1, stronger effect = lower value",1.07
same,normalized growth,"S. cerevisiae deletion strains, locus YOR290C, strain snf2, stronger effect = lower value",1.03
same,normalized growth,"S. cerevisiae deletion strains, locus YOR316C, strain cot1, stronger effect = lower value",0.983
same,normalized growth,"S. cerevisiae deletion strains, locus YPL051W, strain arl3, stronger effect = lower value",1.02
same,normalized growth,"S. cerevisiae deletion strains, locus YPL078C, strain atp4, stronger effect = lower value",1.03
same,normalized growth,"S. cerevisiae deletion strains, locus YPL106C, strain sse1, stronger effect = lower value",1.03
same,normalized growth,"S. cerevisiae deletion strains, locus YPL240C, strain hsp82, stronger effect = lower value",1.01
same,normalized growth,"S. cerevisiae deletion strains, locus YPL241C, strain CIN2, stronger effect = lower value",0.997
same,normalized growth,"S. cerevisiae deletion strains, locus YPR119W, strain clb2, stronger effect = lower value",0.99
same,normalized growth,"S. cerevisiae deletion strains, locus YPR141C, strain kar3, stronger effect = lower value",1.01
same,normalized growth,"S. cerevisiae deletion strains, locus YPR163C, strain tif3, stronger effect = lower value",0.866 (active)
same,normalized growth,"S. cerevisiae deletion strains, locus YPR167C, strain met16, stronger effect = lower value",0.957
same,normalized growth,"S. cerevisiae deletion strains, strain wtn01, stronger effect = lower value",0.97
same,normalized growth,"S. cerevisiae strains, strain wild type, stronger effect = lower value",1.02

# Source: PubChem BioAssay AID1159580 (chemical genetic matrix, 2015)
